Measured values published in PubChem BioAssay (Tox21).
Results filed as inconclusive are left out. The source made the active and inactive calls. Unless noted, calls follow the shape of the dose curve; as a rule, active = well fitted curve in the direction sought with a large enough effect in the repeat runs; inconclusive = weak or mixed curves; inactive = no such curve, though single readings can be large; an effect the other way counts as inactive or inconclusive.

Experiments:
[1] = qHTS assay to identify small molecule agonists of the hypoxia (HIF-1) signaling pathway (AID 1224846; active = well fitted activation curve with a large enough effect in the signal ratio in the repeat runs, not every such curve was filed as active; the % refers to the signal ratio)
In short: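 ME-180 HRE-bla reporter cells; compounds in DMSO, 17 h at 37C; read-out beta-lactamase via CCF4-AM FRET.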

[2] = qHTS assay to identify small molecule agonists of H2AX - cell viability counter screen (AID 1224847; calls by dose curve; also: nearly all actives have a fitted effect of over 30% in size; also: potency is read from the fitted curve at half-maximal effect; as to activity change, negative = cytotoxicity: top concentration of the series differs between compounds)
In short: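 Viability of CHO-K1 (wild type) cells after 3 hr compound exposure was measured by CellTiter-Glo luminescence.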

[3] = qHTS assay to identify small molecule antagonists of the estrogen related receptor (ERR) signaling pathway from Tox21 library (AID 1224848); also: nearly all actives have a fitted effect of over 50% in size; also: potency is read from the fitted curve at half-maximal effect
In short: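 Quantitative high-throughput format: ERR reporter cells (2,000/well) pre-incubated 6 h, treated 18 h at 37 C with compounds in DMSO alongside positive and negative controls, then read by ONE-Glo luminescence.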

[4] = qHTS assay to identify small molecule agonists of the estrogen related receptor (ERR) signaling pathway from Tox21 library (AID 1224849; calls by dose curve; also: nearly all actives have a fitted effect of over 15% in size); settings: ERR reporter cell line, ONE-Glo luciferase, 18 h; at 92.4 µM (top of the series) unless noted
In short: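 Luciferase activity in ERR pathway reporter cells served as the agonist readout; exposure lasted 18 h at 37 C, with ONE-Glo detection after 30 min at room temperature.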

[5] = qHTS RealTime-Glo MT Cell Viability Assay in HEK293 cells - 32 hour (AID 1224868); also: nearly all actives have a fitted effect of over 50% in size; also: potency is read from the fitted curve at half-maximal effect; as to activity change, negative = cytotoxic: top concentration of the series differs between compounds
In short: (§1)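 Homogeneous bioluminescent viability format in HEK293 cells (600 cells/well). Following 5 h at 37 C/5% CO2, 23 nL compound was pintooled; the signal was measured repeatedly during 40 h incubation.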

[6] = A CellTox Green Cytotoxicity Assay to monitor cytotoxicity in HEK293 cells - 0 hour (AID 1224869); also: nearly all actives have a fitted effect of over 50% in size; also: potency is read from the fitted curve at half-maximal effect
In short: (§2)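 Real-time, in one plate: 600 HEK293 cells/well with dead-cell DNA dye, pinned compound after 5 h, 37 C incubation over 40 h; viable cells give no appreciable fluorescence.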

[7] = A CellTox Green Cytotoxicity Assay to monitor cytotoxicity in HEK293 cells - 40 hour (AID 1224871); also: nearly all actives have a fitted effect of over 45% in size; also: potency is read from the fitted curve at half-maximal effect
In short: as §2

[8] = qHTS RealTime-Glo MT Cell Viability Assay in HEK293 cells - 16 hour (AID 1224872); also: nearly all actives have a fitted effect of over 50% in size; also: potency is read from the fitted curve at half-maximal effect; as to activity change, negative = cytotoxicity: top concentration of the series differs between compounds
In short: as §1

[9] = qHTS RealTime-Glo MT Cell Viability Assay in HEK293 cells - 40 hour (AID 1224874); settings: RealTime-Glo luminescence; max response: stronger effect = lower value; also: nearly all actives have a fitted effect of over 50% in size; also: potency is read from the fitted curve at half-maximal effect
In short: (§3)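 Kinetic, non-lysing viability readout. Seed HEK293 (600/well) with reagent, incubate 5 h at 37 C/5% CO2, pin 23 nL compound in DMSO, incubate at 37 C, read luminescence at 0, 8, 16, 24, 32, 40 h.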

[10] = A CellTox Green Cytotoxicity Assay to monitor cytotoxicity in HEK293 cells - 24 hour (AID 1224875); also: nearly all actives have a fitted effect of over 45% in size; also: potency is read from the fitted curve at half-maximal effect
In short: as §2

[11] = A CellTox Green Cytotoxicity Assay to monitor cytotoxicity in HepG2 cells - 24 hour (AID 1224878); also: nearly all actives have a fitted effect of over 45% in size; also: potency is read from the fitted curve at half-maximal effect
In short: (§4)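 Cytotoxicity was tracked as dead-cell DNA fluorescence in HepG2 cells treated with test compounds at 37 C; each time-point value comes from one kinetic series spanning 0, 8, 16, 24, 32 and 40 h.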

[12] = A CellTox Green Cytotoxicity Assay to monitor cytotoxicity in HepG2 cells - 40 hour (AID 1224879); also: nearly all actives have a fitted effect of over 40% in size; also: potency is read from the fitted curve at half-maximal effect
In short: as §4

[13] = qHTS RealTime-Glo MT Cell Viability Assay in HEK293 cells - 0 hour (AID 1224880); also: nearly all actives have a fitted effect of over 45% in size; also: potency is read from the fitted curve at half-maximal effect; as to activity change, negative = cytotoxicity: top concentration of the series differs between compounds
In short: as §3

[14] = A CellTox Green Cytotoxicity Assay to monitor cytotoxicity in HEK293 cells - 32 hour (AID 1224881); also: nearly all actives have a fitted effect of over 40% in size; also: potency is read from the fitted curve at half-maximal effect
In short: as §2

[15] = qHTS RealTime-Glo MT Cell Viability Assay in HepG2 cells - 24 hour (AID 1224867); also: nearly all actives have a fitted effect of over 50% in size
In short: (§5)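 Cell number in HepG2 cultures estimated from NanoLuc luminescence generated by metabolic reduction of a prosubstrate by living cells. The homogeneous, nonlytic format allowed repeated reads at 0, 8, 16, 24, 32 and 40 h of compound exposure.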

[16] = qHTS RealTime-Glo MT Cell Viability Assay in HepG2 cells - 40 hour (AID 1224870); also: nearly all actives have a fitted effect of over 50% in size
In short: (§6)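 HepG2 cells (600/well) mixed with RealTime-Glo MT reagent, settled 5 h at 37 C/5% CO2 before compound addition. Nonlytic NanoLuc luminescence from viable-cell prosubstrate reduction read repeatedly during 40 h treatment at 37 C.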

[17] = qHTS RealTime-Glo MT Cell Viability Assay in HepG2 cells - 8 hour (AID 1224873); also: nearly all actives have a fitted effect of over 55% in size
In short: as §6

[18] = A CellTox Green Cytotoxicity Assay to monitor cytotoxicity in HepG2 cells - 16 hour (AID 1224876); also: nearly all actives have a fitted effect of over 45% in size; also: potency is read from the fitted curve at half-maximal effect
In short: as §4

[19] = qHTS RealTime-Glo MT Cell Viability Assay in HepG2 cells - 32 hour (AID 1224877); also: nearly all actives have a fitted effect of over 55% in size
In short: as §5
% is scaled to controls: 0 for no effect and ±100 for the full control effect.

CCN(CC)c1ccc2c(-c3ccccc3C(=O)O)c3ccc(=[N+](CC)CC)cc-3oc2c1
active: Potency [2] 40.1 µM | Potency [3] 27.3 µM | Potency [5] 21.9 µM | Potency [6] 21.9 µM | Potency [7] 24.5 µM | Potency [8] 34.7 µM | Potency [9] 24.5 µM | Potency [10] 24.5 µM | Potency [11] 21.9 µM | Potency [12] 24.5 µM | Potency [14] 24.5 µM
inactive: Potency [1] | activity change, positive = activation [4] -49.3% | Potency [13]

CC(=O)OC[C@H]1O[C@@H](n2ncc(=O)[nH]c2=O)[C@H](OC(C)=O)[C@@H]1OC(C)=O
inactive: Potency [1] | Potency [2] | Potency [15] | Potency [5] | Potency [6] | Potency [16] | Potency [7] | Potency [8] | Potency [17] | Potency [10] | Potency [18] | Potency [19] | Potency [11] | Potency [12] | Potency [13] | Potency [14]

CCCCCCOC(=O)NC(=N)c1ccc(NCc2nc3cc(C(=O)N(CCC(=O)OCC)c4ccccn4)ccc3n2C)cc1
inactive: Potency [1] | Potency [2] | activity change, positive = activation [4] -64.4% [at 42.5 µM] | Potency [6] | Potency [16] | Potency [7] | Potency [10] | Potency [18] | Potency [14]
active: Potency [3] 13.3 µM | Potency [5] 10.7 µM | Potency [9] 10.7 µM | Potency [12] 23.9 µM

O=C(Nc1ccc(S(=O)(=O)N2CCOCC2)cc1)c1cc(Cl)ccc1NS(=O)(=O)c1ccc(Cl)s1
active: Potency [6] 19 µM | Potency [7] 21.3 µM | Potency [10] 23.9 µM | Potency [18] 26.8 µM | Potency [13] 10.7 µM | Potency [14] 23.9 µM
inactive: Potency [1] | Potency [2] | Potency [3] | activity change, positive = activation [4] -2.07% [at 42.5 µM] | Potency [5] | Potency [16] | Potency [8] | max response [9] -14.7%

NCC(=O)O
inactive: activation [1] -0.806% [at 15.8 µM] | activity change, negative = cytotoxicity [2] 1.04% [at 31.6 µM] | activity change, negative = cytotoxicity [15] 3.17% [at 15.8 µM] | activity change, negative = cytotoxic [5] 7.53% [at 15.8 µM] | cytotoxicity [6] -0.777% [at 15.8 µM] | activity change, negative = cytotoxic [16] 0.792% [at 15.8 µM] | cytotoxicity increase [7] 1.17% [at 15.8 µM] | viability change, negative = cytotoxic [17] 8.37% [at 15.8 µM] | max response [9] 8.51% | activity change [10] -2.36% [at 15.8 µM, stronger effect = higher value] | cytotoxicity increase [18] 8.58% [at 15.8 µM] | activity change, negative = cytotoxic [19] 0.863% [at 15.8 µM] | cytotoxicity increase [12] 1.98% [at 15.8 µM] | activity change, negative = cytotoxicity [13] -1.51% [at 15.8 µM]

O=CC1CC=CCC1 (configuration not stated)
inactive: Potency [1] | Potency [2] | Potency [15] | Potency [5] | Potency [6] | Potency [16] | Potency [7] | Potency [8] | Potency [17] | max response [9] 10.8% | Potency [10] | Potency [18] | Potency [19] | Potency [11] | Potency [12] | Potency [13] | Potency [14]

OCCNCc1ccccc1
inactive: Potency [1] | Potency [2] | Potency [5] | Potency [6] | Potency [16] | Potency [7] | Potency [17] | max response [9] -10.3% | Potency [10] | Potency [18] | Potency [19] | Potency [12] | Potency [13] | Potency [14]

Cc1oc(-c2ccccc2)nc1CCOc1cccc2c1ccn2CCC(=O)O
inactive: Potency [1] | Potency [2] | Potency [15] | Potency [5] | Potency [6] | Potency [16] | Potency [7] | Potency [8] | Potency [17] | max response [9] -19% | Potency [10] | Potency [18] | Potency [19] | Potency [11] | Potency [12] | Potency [13] | Potency [14]

O=C(c1ccc(F)cc1)C1CCN(CCn2c(=S)[nH]c3ccccc3c2=O)CC1
inactive: Potency [1] | activity change, positive = activation [4] -56.8% [at 42.5 µM] | Potency [6] | Potency [16] | Potency [7] | Potency [10] | Potency [18] | Potency [19] | Potency [11] | Potency [14]
active: Potency [2] 49.2 µM | Potency [3] 26.6 µM | Potency [5] 5.35 µM | Potency [8] 3.38 µM | Potency [9] 5.35 µM

C=C(C)C(=O)OCCOCC
inactive: Potency [1] | Potency [2] | Potency [15] | Potency [5] | Potency [6] | Potency [16] | Potency [7] | Potency [8] | Potency [17] | max response [9] 17.3% | Potency [10] | Potency [19] | Potency [11] | Potency [12] | Potency [13] | Potency [14]

CC1OC(=O)C(C)OC1=O (configuration not stated)
inactive: Potency [1] | Potency [2] | Potency [15] | Potency [5] | Potency [6] | Potency [16] | Potency [7] | Potency [17] | max response [9] -4.59% | Potency [10] | Potency [19] | Potency [11] | Potency [12] | Potency [13] | Potency [14]

CCN(CC)CCOC(=O)C(c1ccccc1)C1CCCCC1 (configuration not stated)
active: Potency [2] 49.2 µM | Potency [7] 21.3 µM | Potency [10] 23.9 µM | Potency [11] 23.9 µM | Potency [12] 21.3 µM | Potency [14] 23.9 µM
inactive: Potency [1] | Potency [6] | Potency [16] | Potency [17] | Potency [13]

CC(C)Nc1ccc(NC(C)C)c2c1C(=O)c1ccccc1C2=O
inactive: Potency [1] | Potency [5] | Potency [6] | Potency [16] | Potency [8] | Potency [17] | max response [9] -6.09% | Potency [18] | Potency [13]
active: Potency [2] 26.3 µM | Potency [7] 25.5 µM | Potency [10] 25.5 µM | Potency [12] 8.07 µM | Potency [14] 25.5 µM

CCOC(=O)C1=C[C@]2(CC)CCCN3CCc4c(n1c1ccccc41)[C@@H]32
inactive: Potency [1] | Potency [2] | Potency [15] | Potency [6] | Potency [16] | Potency [7] | Potency [8] | Potency [17] | max response [9] -21.2% | Potency [10] | Potency [19] | Potency [13] | Potency [14]

CCCCC(CC)CN1C(=O)C2C3C=CC(C3)C2C1=O (configuration not stated)
active: Potency [3] 54.5 µM | Potency [7] 30.9 µM | Potency [14] 30.9 µM
inactive: Potency [1] | activity change, positive = activation [4] -33.1% | Potency [15] | Potency [6] | Potency [16] | Potency [17] | Potency [18] | Potency [19] | Potency [11] | Potency [12] | Potency [13]
